The panel holds about 83,000 compounds, 20% with a hit somewhere; the sample as a whole holds those more often.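 Negative percent growth values reflect cell death: -40 means 40% of the cells present at the start died, and -100 means all died.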 Activity calls are given as the source filed them. Rule for the calls: active = growth percent below 10; inactive = the rest.

This assay deals with UO-31 renal. Kind of assay: NCI-60 one-dose screen, 48 h (100 = growth as untreated, 0 = no growth, -100 = all killed). To be noted: 10 µM unless noted.
For `Cn1nc(C(F)(F)F)cc1-c1cc(Cl)c(OCc2ccc(Cl)cc2)c(-c2ccc(Cl)c(C(F)(F)F)c2)c1O`, the growth was 0.656% (active).

As for `CC(=O)O[C@H]1[C@H](CC#CC#CC[C@@H]2C[C@]3(C)[C@H]4CC=C5[C@H]6[C@@H](C)[C@H](C)CC[C@]6(C(=O)NCCN(CCN)CCN)CC[C@@]5(C)[C@]4(C)CC[C@H]3C(C)(C)[C@H]2OC(C)=O)C[C@]2(C)[C@H]3CC=C4[C@H]5[C@@H](C)[C@H](C)CC[C@]5(C(=O)NCCN(CCN)CCN)CC[C@@]4(C)[C@]3(C)CC[C@H]2C1(C)C`, the growth is 33.7% (inactive).

In the case of `CC(=O)c1ccc(Nc2nc(Cl)nc(Oc3c(Cl)cccc3Cl)n2)cc1`, the growth is 77.8% (inactive).

In the case of `Oc1[nH]c2ccccc2c1/C=c1/ccc2c(c1)N=C(c1ccc(C(F)(F)F)cc1)N=2`, the growth is 73.1% (inactive).

Regarding `Brc1cccc(-n2ncc3c(Nc4ccc(-c5nnc(-c6ccccc6)o5)cc4)ncnc32)c1`, the growth is 75.9% (inactive).

For the compound `CCNC(=S)N(Cc1ccccc1)Cc1ccccc1`, the growth is 74.6% (inactive).

For `COc1cccc(CC(C)=C(c2ccc(OCCCN(C)C)cc2)c2ccc(OCCCN(C)C)cc2)c1`, the growth is -97.8% (active).

Regarding `N[C@@H](CO)C(=O)O`, the growth is 83.4% (inactive).

Regarding `O=C(c1ccc(C(F)(F)F)c(Cl)c1)N(Cc1ccc(Cl)cc1)c1ccc(-c2cc(C(F)(F)F)[nH]n2)c(O)c1`, the growth was 5.66% (active).

For `c1ccc(C(Nc2ccccn2)(c2ccccc2)c2ccccc2)cc1`, the growth is 35.4% (inactive).

On to `CC[C@H](Nc1nc(N)nc(N)c1Cl)c1nc2cccc(NCc3ccc(C(=O)NO)cc3)c2c(=O)n1-c1ccccc1`, for which the growth was 20.6% (inactive).

`N#Cc1nc(-c2ccc(Cl)cc2)cc(-c2ccc(Nc3nc(N4CCCCC4)nc(N4CCCCC4)n3)cc2)c1N`: the growth was 80% (inactive).

With `C#CC[C@@H]1C[C@]2(C)[C@H]3CC=C4[C@H]5[C@@H](C)[C@H](C)CC[C@]5(C(=O)NCCCCN)CC[C@@]4(C)[C@]3(C)CC[C@H]2C(C)(C)[C@H]1OC(C)=O`, the growth was 59.4% (inactive).

For `Cn1nc(C(F)(F)F)cc1-c1c[nH]c(OCc2ccc(Cl)cc2)c(-c2ccc(Cl)c(C(F)(F)F)c2)c1=O`, the growth is -1.38% (active).

Regarding `COc1ccc(NC(=O)c2ccc(C(F)(F)F)nc2Nc2ccc(Cl)cc2C)cc1Cl`, the growth is 9.94% (active).

As to `O=C(Cn1nncc1CN1C(=O)CSC1=O)Nc1ccc(F)cc1`, the growth was 87.6% (inactive).

Consider `COc1ccc(NC(=O)/C=C/c2ccc(Cl)c(Cl)c2)cn1`, for which the growth is 74.1% (inactive).

`CCCCNCC(O)c1cc(-c2ccc(C(F)(F)F)cc2)nc(-c2ccc(C(F)(F)F)cc2)c1` (stereo not drawn): the growth is -88.2% (active).

As to `CCCc1cc2c(cc1CN(Cc1cc3c(cc1CCC)OCO3)C(=N)OCC)OCO2`, the growth was 67.3% (inactive).

Take `CCCNC(=S)N/N=C(\C)c1ccccn1`: the growth was -0.774% (active).

In the case of `C#CC[C@@H]1C[C@]2(C)[C@H]3CC[C@@H]4[C@H]5C(C(=C)C)CC[C@]5(C(=O)NCCCN5CCN(CCCN)CC5)CC[C@@]4(C)[C@]3(C)CC[C@H]2C(C)(C)[C@H]1OC(C)=O` (stereo partly drawn), the growth was -95.3% (active).

With `COc1cc2nccc(Oc3ccc(NC(=O)C4(C(=O)Nc5c(F)cc(F)cc5F)CC4)cc3)c2cc1Oc1ccc(N)cn1`, the growth is 45.3% (inactive).

Regarding `COc1ccc2[nH]c(C(=O)OCc3ccc4cccc(O)c4n3)cc2c1`, the growth was -100% (active).

For `CCOCC(O)(c1ccc(Cl)cc1)c1ccc(Cl)cc1`, the growth is 91.3% (inactive).

For the compound `Cc1cc(C)cc(NC(=O)Cn2nncc2CN2C(=O)CSC2=O)c1`, the growth was 99.7% (inactive).

In the case of `Cc1ccc(NC(=O)Cn2nncc2CN2C(=O)CSC2=O)cc1C`, the growth was 91.6% (inactive).

In the case of `COC(=O)/C=C/c1cc(OC(C)=O)c2c(c1)[C@@H](C(=O)OC)[C@H](c1ccc(OC(C)=O)c(OC(C)=O)c1)O2`, the growth was 39.3% (inactive).

Turning to `N=c1n(Cc2ccccc2)c(N)cc(=O)n1Cc1ccccc1`, the growth was 13.4% (inactive).

Take `CC(C)[C@H](CN)NC[C@H](C)NS(=O)(=O)c1ccc(C(C)(C)C)cc1`: the growth was 77.1% (inactive).

Take `COc1ccc(/C(=C\c2ccc3c(c2)OCO3)C(=O)Nc2nc3ccccc3s2)cc1`: the growth was 91.9% (inactive).

In the case of `Cc1ccc(-c2cnc3sc4ccc(Cl)cc4n23)cc1`, the growth is 64.9% (inactive).

As to `COc1cc(C2Nc3ccccc3S2)cc(CN2CCOCC2)c1O` (stereo not drawn), the growth was 45.6% (inactive).

With `CC1=C(O)C(=O)C(c2c(C)cc(C)c(Br)c2C)=C(O)C1=O`, the growth was 83.7% (inactive).

The record behind these values is PubChem BioAssay (NCI).
